The whole screen tested about 420,000 compounds, of which about 64,000 (15%) were called active. Roughly 27% stayed inconclusive and do not appear here. The call rests on the fitted dose curve; in most records, active means well fitted inhibition curve with a large enough effect; inconclusive means small, poorly fitted or top-dose-only effect; inactive means flat fitted curve, though single readings scatter. The list is a sample of the results. Where a call stands in place of a potency, no number is given.
assay: qHTS for Inhibitors of human tyrosyl-DNA phosphodiesterase 1 (TDP1): qHTS in cells in absence of CPT; settings: DT40 Tdp1-/- hTDP1 cells, no CPT, ATP luminescence, 48 h; activity change, negative = growth inhibition: at 46.2 µM (top of the series); further: nearly all actives have a fitted effect of over 55% in size
Outline: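 Camptothecin absent (DMSO only). Human TDP1-complemented DT40 knockout cells, 400 cells/well, 37 °C for minimum 48 hr; ATP measured via CellTiter-Glo, 30 min dark incubation, luminescence.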
Potency means the concentration at half of the fitted maximal effect.

SMILES | Potency
Cc1cc(NC(=O)COC(=O)/C=C/c2ccc(C)o2)no1 | inactive
CN1CCc2c(sc3c2c(NCc2ccco2)nc2nnnn23)C1 | 18.4 µM (active)
CCn1c2ccccc2c2nnc(N3CCN(c4cc(C)ccc4C)CC3)nc21 | inactive
CC(=O)NCCNC(=O)c1cc(-c2cccc3ccccc23)nc2ccccc12 | inactive
O=C1NCC(c2ccccc2)(c2ccccc2)C(=O)N1 | inactive
COc1ccc(S(=O)(=O)Nc2ccc(S(=O)(=O)N3CCCCC3)cc2)cc1OC | inactive
COc1ccccc1CCCNC(=O)C1CCC(=O)N(CCN2CCOCC2)C1 (configuration not stated) | inactive
Cc1ccccc1Nc1nc(N)nc(CSc2nnc3ccccn23)n1 | inactive
COc1cc2nc(N3CCCN(C)CC3)nc(NC(C)C)c2cc1OC | 12.6 µM (active)
O=C(Nc1ccccc1)c1ccc2c(c1)OCCCO2 | inactive
OCCC1CN(Cc2ccc3nsnc3c2)CCN1C1CCCCC1 (configuration not stated) | inactive
FC(F)(F)c1nnc2ccc(N3CCN(c4ccccc4)CC3)nn12 | inactive
CCCC(C(=O)N1CCOCC1)N1C(=O)C2C3C=CC(C3)C2C1=O (configuration not stated) | inactive
CC(C)C(=O)Nc1nnc(Sc2ccc(N(C)C)cc2)s1 | inactive
CCOc1ccc(N(CC)S(=O)(=O)N2CCCC(C(=O)Nc3ccc(C(C)=O)cc3)C2)cc1 (configuration not stated) | 23.1 µM (active)
Oc1c(C=Nc2cccc3nsnc23)ccc2ccccc12 | inactive
CN1C(=O)c2ccc(NC(=O)c3c(F)c(F)c(F)c(F)c3F)cc2C1=O | inactive
CCCn1c2ccccc2c2cnn(CC(=O)NCC3CCN(Cc4ccc(C)cc4)CC3)c(=O)c21 | 10.3 µM (active)
CCCc1nnc(NC(=O)c2cccs2)s1 | inactive
CC(C)(C)c1ccc(S(=O)(=O)NC(=O)C2(C)CCN2C(=O)CC2CC2)cc1 (configuration not stated) | inactive
Cc1cc(N)n2nc(-c3ccc(C(C)(C)C)cc3)cc2n1 | 25.9 µM (active)
COc1ccc(NC(=O)NCc2ccc3c(c2)OCO3)c(OC)c1 | inactive

SMILES | Potency
CCC(Sc1nnc(-c2ccc(OC)cc2)c(-c2ccc(OC)cc2)n1)C(=O)NC1CCCCC1 (configuration not stated) | 13 µM (active)
CCSc1nc(O)c(C(c2cccc(OC)c2)c2c(O)nc(SCC)[nH]c2=O)c(=O)[nH]1 | inactive
CCC1(C)CC(=O)NC1=O (configuration not stated) | inactive
CC(=NNC(=O)c1ccncc1)c1ccc(Cl)c(Cl)c1 | inactive
Cc1ccc2c(c1)N(CC(=O)N1CCC(O)CC1)C(=O)CO2 | inactive
CN[C@@H]1[C@H](O[C@H]2[C@H](O[C@H]3[C@H](O)[C@@H](O)[C@H](N=C(N)N)[C@@H](O)[C@@H]3N=C(N)N)O[C@@H](C)[C@]2(O)CO)O[C@@H](CO)[C@H](O)[C@H]1O | inactive
CCCc1cc(=O)oc2c(C)c(OCC(=O)N3CCC(C(=O)O)CC3)ccc12 | inactive
CC(OC(=O)CNC(=O)c1ccc(Cl)c([N+](=O)[O-])c1)C(=O)NCc1ccco1 (configuration not stated) | inactive
Cc1ccc(CCC(=O)Nc2ncc(Cc3cc(Cl)ccc3Cl)s2)o1 | 0.58 µM (active)
CCOC(=O)c1ccc(N2C(=O)c3n[nH]c(C)c3C2c2ccc(O)c(OC)c2)cc1 (configuration not stated) | 18.4 µM (active)
CCCCC(CCCC)c1ccc(C=Nc2ccc(/C=C/c3ccnc4ccccc34)cc2)cc1 | 11.2 µM (active)
CN1CCN(C(=O)c2ccccc2NC(=O)COc2ccccc2Cl)CC1 | inactive
O=C(Cn1ccc([N+](=O)[O-])n1)NCc1cccs1 | inactive
Cc1oc2cc3oc(=O)ccc3cc2c1C | inactive
O=C(NCCc1ccc(Cl)cc1)c1cccc(N2CCCC2=O)c1 | inactive
CCCCCCn1c(=O)n2n(c1=O)C[C@]1(OC(=O)NCc3ccc(OC)c(OC)c3)CN(S(=O)(=O)c3ccc(C)cc3)C[C@]1(O)C2 | 20.6 µM (active)
CSCCC(NS(=O)(=O)c1ccc2c(c1)oc(=O)n2C)C(=O)NCc1ccccc1 (configuration not stated) | inactive
O=C(NC1CCCC1)C(c1c(F)cccc1Cl)N(C(=O)c1csnn1)C1CC1 (configuration not stated) | inactive
CC1(C)S[C@@H]2[C@H](N=CN3CCCCCC3)C(=O)N2[C@H]1C(=O)O | inactive
CCOc1ccccc1C(=O)Nc1ccc(S(=O)(=O)N2CCCCC2c2cccnc2)cc1 (configuration not stated) | 18.4 µM (active)
CC(C)c1c(C(=O)N/N=C/c2ccc(-c3ccccc3)cc2)nnn1-c1nonc1N | inactive
CCCCN(C(=O)CSCc1ccc(C)cc1)c1c(N)n(Cc2ccccc2)c(=O)[nH]c1=O | 25.9 µM (active)

SMILES | Potency
Cc1ccc2[nH]c(=O)c(CC(=O)O)c(-c3ccccc3)c2c1 | inactive
Cc1cc(C)n(CC(C)NCc2c(C(=O)N3CCOCC3)nc3c(C)cccn23)n1 (configuration not stated) | inactive
CN(c1ccccc1)S(=O)(=O)c1ccc2[nH]c(=O)[nH]c2c1 | inactive
COc1cccc(Oc2ccc(N)cc2)c1 | inactive
O=C(CSc1nc2c(c(=O)[nH]1)CN(Cc1ccc(F)cc1)CC2)Nc1ccccc1Cl | inactive
CC1(C)CC(=O)CC2(C1)NCC(c1ccccc1Cl)c1c2[nH]c2ccccc12 (configuration not stated) | 16.4 µM (active)
CC(=NNC(=S)N1CCCCCC1)c1ccccn1 | 0.0164 µM (active)
COc1cc(N2C(=O)CSC2=S)cc(OC)c1OC | inactive
CCc1cc(CNC(=O)CC2C(=O)NCCN2CC2CCCCC2)on1 (configuration not stated) | inactive
COc1cccc(C(=O)NCC(=O)OCc2cc(=O)n3ccsc3n2)c1 | inactive
COc1ccc(C(=O)Nc2nncs2)c(OC)c1 | inactive
CCOC(=O)C1(S(=O)(=O)c2ccc(Cl)cc2)CCN(Cc2ccccc2)CC1 | inactive
NS(=O)(=O)c1ccc(NC(=O)COC(=O)c2cc3ccccc3oc2=O)cc1 | inactive
Cc1cc(C)c(S(=O)(=O)Nc2c(C)n(C)n(-c3ccccc3)c2=O)cc1[N+](=O)[O-] | inactive
CN(C)S(=O)(=O)c1ccc(NC(=O)COC(=O)Cn2[nH]c(=O)c3ccccc3c2=O)cc1 | inactive
CCOC(=O)c1c(NC(=O)c2cc(CC)on2)sc(C(C)=O)c1C | inactive
Cc1ccc(-n2c(SCC(=O)NCCC3=CCCCC3)nc3n[nH]c(C)c3c2=N)cc1Cl | 3.26 µM (active)
Cc1occc(=O)c1OCc1c(Cl)cccc1Cl | inactive
Cc1ccn(CC(=O)NC2CCCN(Cc3ccccc3F)C2)n1 (configuration not stated) | inactive
COc1ccc(C2CC(=O)Nc3cc(C)c(C)cc32)c(OC)c1OC (configuration not stated) | 20.6 µM (active)
CCC(=O)Nc1c(C)n[nH]c1C | inactive
CCOC(=O)CN1C(=O)C(=O)c2cc(C)ccc21 | 14.6 µM (active)

SMILES | Potency
Cc1nc2sc(C(c3ccco3)N3CCOCC3)c(O)n2n1 (configuration not stated) | inactive
O=C(Nc1ccccc1Cl)c1ccccc1S(=O)(=O)c1ccccc1[N+](=O)[O-] | inactive
COc1ccc(CCNC(=O)COC(=O)c2ncc(Cl)c(Cl)c2Cl)cc1OC | inactive
COC(=O)c1sccc1NC(=O)CC1C(=O)NCCN1C(=O)Nc1ccc(F)cc1F (configuration not stated) | inactive
COc1ccccc1CNc1ncncc1-c1cccnc1 | inactive
O=C(O)C1=C(C(=O)O)C2CCC1C2 | inactive
CCCCCC(=O)Nc1ccc2oc(-c3ccncc3)nc2c1 | inactive
COCCNc1cc(-c2c(C)noc2C)ncn1 | inactive
CCOc1ccc(NC(=O)CN(C)CC(=O)NC(C)c2ccccc2)cc1OCC (configuration not stated) | inactive
CN(C)c1ccc(/C=N/NC(=O)C(O)c2ccc(Br)cc2)cc1 (configuration not stated) | inactive
Cc1ccc(-c2csc3nnc(SCC(=O)NCc4ccco4)n23)cc1 | inactive
COc1ccc(C2CC(=O)Nc3c2c(=O)nc2c(C)cccn32)cc1OC (configuration not stated) | inactive
Nc1c(N(CCO)C(=O)C2CCCCC2)c(=O)[nH]c(=O)n1Cc1ccccc1 | inactive
CC(C)CCN1CCN(C/C=C/c2ccco2)CC1CCO (configuration not stated) | inactive
CCN(CC)C(CNC(=O)CSc1nnnn1-c1cccc(F)c1)c1ccco1 (configuration not stated) | inactive
COc1cccc2cc(-c3nc(Cl)c4c5c(sc4n3)CC(C)CC5)c(=O)oc12 (configuration not stated) | inactive
COc1ccc(C)cc1NC(=O)CCS(=O)(=O)c1cccc2nonc12 | inactive
Cc1cc(NC(=O)CCC(=O)N(CC(=O)NC2CCCC2)c2ccc(F)cc2)no1 | inactive
COc1ccc(C)cc1S(=O)(=O)N(CC(=O)Nc1cccc([N+](=O)[O-])c1)c1ccc(C)cc1 | 13 µM (active)
CC1CCc2c(sc3c2C2=NS(=O)(=O)CCN2C=N3)C1 (configuration not stated) | inactive
C[n+]1ccc(/C=C/c2c[nH]c3ccccc23)cc1 | 0.651 µM (active)
Cc1cc(C)nc(S/C=C/C(=O)c2ccccc2)n1 | 2.59 µM (active)

SMILES | Potency
O=C(CN1CCOCC1)Nc1ccccc1 | inactive
Cc1cccc(NC(=O)NC2(C)CCS(=O)(=O)C2)c1 (configuration not stated) | inactive
CCc1cc(=O)oc2cc(C)cc(OCC(=O)N3CCC[C@@H]3C(=O)O)c12 | inactive
Cc1nc2cc3c(cc2s1)OCO3 | inactive
CC(C)C[C@H](NC(=O)N1CCn2c1nc1ccccc12)C(=O)NC1CC1 | inactive
CCOC(=O)C(Cc1ccccc1)NC(=O)CCc1c(C)nc2c(c(C)nn2-c2ccc(C)c(C)c2)c1C (configuration not stated) | inactive
COc1ccc(C2c3c(C)nn(-c4ccccc4)c3NC(=O)N2c2ccccc2)cc1 (configuration not stated) | inactive
C#CCOCCOCCOCCNc1nc(N2CCN(C(=O)[C@H](C(C)C)n3cc(CCO)nn3)CC2)nc(N2CCN(C(=O)[C@H](C(C)C)n3cc(CCO)nn3)CC2)n1 | inactive
CCOC(=O)C1CCN(c2ncnc3c2c(-c2ccccc2)cn3-c2cccc(C)c2)CC1 | 23.1 µM (active)
C=CCc1c(C)nc2cc(-c3ccccc3)[nH]n2c1=O | inactive
O=Cc1c(NCCc2cccc(F)c2)c2ccccc2[nH]c1=O | inactive
CCc1nnc(NC(=O)c2cccs2)s1 | inactive
CCNC(=O)C1(C)CCN(C(=O)c2ccccc2)C1 (configuration not stated) | inactive
COc1ccc(NC(=O)CSc2nc(N)c(-c3ccccc3)c(=O)[nH]2)cc1 | inactive
FC(F)(F)c1cccc(Nc2ncnc3ccccc23)c1 | 18.4 µM (active)
CCCCc1c(O)nc2n(c1=O)CCS2 | inactive
CCOC(=O)C1=C(CN2CCc3ccccc32)NC(=O)NC1c1cc(C)ccc1C (configuration not stated) | 12.6 µM (active)
Cc1ccc(NC(=O)Cn2nnc3sc4c(c3c2=O)CCC(C)C4)cc1 (configuration not stated) | inactive
CCOC(=O)c1cccnc1NC(=O)c1ccncc1 | inactive

From PubChem BioAssay AID686978 (National Center for Advancing Translational Sciences (NCATS), 2013)
